Test [1] deals with Nuclear receptor coactivator 3 (Homo sapiens) (UniProt Q9Y6Q9). Briefly: NCOA3 GAL4-fusion reporter inhibition – cell-based, luminescence, quadruplicate, confirmation (AID 588792;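 active = mean inhibition over 43.08%, the solvent-only control mean plus 3 SD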;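 note: 0% = DMSO treated cells and 100% = gossypol at 36 µM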). To be noted: HEK293 GAL4-SRC3 luciferase reporter, at 3.6 µM, hits give high values.
Test [2] concerns transactivating tegument protein VP16 (Human herpesvirus 1), Gal4-VP16 luciferase reporter. Briefly: repression of VP16-driven luciferase reporter – cell-based, luminescence, high throughput, counter-screen for SRC3 inhibitor project (AID 588794). To be noted: mammalian cells, at 3.6 µM, hits give high values. (Reporter assays use an easily measured gene product as a stand-in for the process of interest.)

The target of test [3] is Nuclear receptor coactivator 1 (Homo sapiens) (UniProt Q15788). Briefly: NCOA1 GAL4-fusion reporter inhibition – cell-based, luminescence, quadruplicate, confirmation (AID 588820;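 active = mean inhibition above 46.68%, the untreated control wells mean plus 3 SD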;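 note: 0% = DMSO wells and 100% = gossypol 36 µM treated wells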). The note with it: HEK293 GAL4-SRC1 luciferase reporter, at 3.6 µM, hits give high values.
Nuclear receptor coactivator 1 (Homo sapiens), sequence (Q15788 whole entry, looked up, the tested form may be a part): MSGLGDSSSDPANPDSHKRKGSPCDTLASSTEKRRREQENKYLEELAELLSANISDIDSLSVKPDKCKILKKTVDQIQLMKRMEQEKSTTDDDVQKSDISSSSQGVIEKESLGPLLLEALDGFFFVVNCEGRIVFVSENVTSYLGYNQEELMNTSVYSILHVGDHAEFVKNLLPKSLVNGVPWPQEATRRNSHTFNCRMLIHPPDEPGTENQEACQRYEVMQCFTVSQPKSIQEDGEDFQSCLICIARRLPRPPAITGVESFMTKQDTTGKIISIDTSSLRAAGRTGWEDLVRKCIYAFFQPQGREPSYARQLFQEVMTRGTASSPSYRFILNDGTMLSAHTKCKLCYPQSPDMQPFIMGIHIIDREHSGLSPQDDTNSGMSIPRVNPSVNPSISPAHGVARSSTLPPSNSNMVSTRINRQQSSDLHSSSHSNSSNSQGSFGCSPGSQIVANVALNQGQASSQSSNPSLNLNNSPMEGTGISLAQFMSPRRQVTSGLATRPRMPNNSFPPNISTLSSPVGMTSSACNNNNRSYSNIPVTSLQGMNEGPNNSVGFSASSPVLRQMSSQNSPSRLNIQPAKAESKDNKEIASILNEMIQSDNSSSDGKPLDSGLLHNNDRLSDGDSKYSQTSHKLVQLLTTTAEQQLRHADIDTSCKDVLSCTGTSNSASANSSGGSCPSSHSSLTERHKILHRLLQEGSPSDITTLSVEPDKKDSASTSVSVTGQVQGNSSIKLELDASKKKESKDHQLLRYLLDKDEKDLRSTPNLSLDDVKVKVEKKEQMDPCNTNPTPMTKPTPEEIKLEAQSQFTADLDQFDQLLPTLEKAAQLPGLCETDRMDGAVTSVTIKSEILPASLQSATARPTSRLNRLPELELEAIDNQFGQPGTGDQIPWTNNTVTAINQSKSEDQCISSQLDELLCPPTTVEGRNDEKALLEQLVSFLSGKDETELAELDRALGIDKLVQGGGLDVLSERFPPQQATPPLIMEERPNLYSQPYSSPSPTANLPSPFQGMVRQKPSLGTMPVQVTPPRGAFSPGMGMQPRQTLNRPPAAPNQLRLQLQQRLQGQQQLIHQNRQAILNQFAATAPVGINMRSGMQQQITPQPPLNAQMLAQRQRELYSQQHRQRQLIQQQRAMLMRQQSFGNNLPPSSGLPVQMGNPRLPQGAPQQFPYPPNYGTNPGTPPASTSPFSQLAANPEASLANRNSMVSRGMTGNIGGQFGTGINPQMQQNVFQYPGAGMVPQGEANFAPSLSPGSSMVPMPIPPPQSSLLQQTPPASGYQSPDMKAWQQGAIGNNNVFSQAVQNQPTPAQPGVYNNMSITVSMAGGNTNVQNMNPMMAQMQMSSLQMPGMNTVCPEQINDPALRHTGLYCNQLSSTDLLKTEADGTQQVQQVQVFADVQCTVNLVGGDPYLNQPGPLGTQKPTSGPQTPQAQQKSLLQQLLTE
A short description of test [4]: repression of VP16-driven luciferase reporter – cell-based, luminescence, high throughput, counter-screen for SRC1 inhibitor project (AID 588824; in the data active = inhibition above about 25%). To be noted: cell-based VP16 transactivation luciferase luminescence; at 3.6 µM; hits give high values.

Values without a mark were called inactive. Activity calls are given as the source filed them. Cut-off read from the data, not from the text of the source, unless noted: active = inhibition above about 30%; inactive = the rest.

Nuclear receptor coactivator 3 (Homo sapiens), sequence (Q9Y6Q9 whole entry, looked up, the tested form may be a part): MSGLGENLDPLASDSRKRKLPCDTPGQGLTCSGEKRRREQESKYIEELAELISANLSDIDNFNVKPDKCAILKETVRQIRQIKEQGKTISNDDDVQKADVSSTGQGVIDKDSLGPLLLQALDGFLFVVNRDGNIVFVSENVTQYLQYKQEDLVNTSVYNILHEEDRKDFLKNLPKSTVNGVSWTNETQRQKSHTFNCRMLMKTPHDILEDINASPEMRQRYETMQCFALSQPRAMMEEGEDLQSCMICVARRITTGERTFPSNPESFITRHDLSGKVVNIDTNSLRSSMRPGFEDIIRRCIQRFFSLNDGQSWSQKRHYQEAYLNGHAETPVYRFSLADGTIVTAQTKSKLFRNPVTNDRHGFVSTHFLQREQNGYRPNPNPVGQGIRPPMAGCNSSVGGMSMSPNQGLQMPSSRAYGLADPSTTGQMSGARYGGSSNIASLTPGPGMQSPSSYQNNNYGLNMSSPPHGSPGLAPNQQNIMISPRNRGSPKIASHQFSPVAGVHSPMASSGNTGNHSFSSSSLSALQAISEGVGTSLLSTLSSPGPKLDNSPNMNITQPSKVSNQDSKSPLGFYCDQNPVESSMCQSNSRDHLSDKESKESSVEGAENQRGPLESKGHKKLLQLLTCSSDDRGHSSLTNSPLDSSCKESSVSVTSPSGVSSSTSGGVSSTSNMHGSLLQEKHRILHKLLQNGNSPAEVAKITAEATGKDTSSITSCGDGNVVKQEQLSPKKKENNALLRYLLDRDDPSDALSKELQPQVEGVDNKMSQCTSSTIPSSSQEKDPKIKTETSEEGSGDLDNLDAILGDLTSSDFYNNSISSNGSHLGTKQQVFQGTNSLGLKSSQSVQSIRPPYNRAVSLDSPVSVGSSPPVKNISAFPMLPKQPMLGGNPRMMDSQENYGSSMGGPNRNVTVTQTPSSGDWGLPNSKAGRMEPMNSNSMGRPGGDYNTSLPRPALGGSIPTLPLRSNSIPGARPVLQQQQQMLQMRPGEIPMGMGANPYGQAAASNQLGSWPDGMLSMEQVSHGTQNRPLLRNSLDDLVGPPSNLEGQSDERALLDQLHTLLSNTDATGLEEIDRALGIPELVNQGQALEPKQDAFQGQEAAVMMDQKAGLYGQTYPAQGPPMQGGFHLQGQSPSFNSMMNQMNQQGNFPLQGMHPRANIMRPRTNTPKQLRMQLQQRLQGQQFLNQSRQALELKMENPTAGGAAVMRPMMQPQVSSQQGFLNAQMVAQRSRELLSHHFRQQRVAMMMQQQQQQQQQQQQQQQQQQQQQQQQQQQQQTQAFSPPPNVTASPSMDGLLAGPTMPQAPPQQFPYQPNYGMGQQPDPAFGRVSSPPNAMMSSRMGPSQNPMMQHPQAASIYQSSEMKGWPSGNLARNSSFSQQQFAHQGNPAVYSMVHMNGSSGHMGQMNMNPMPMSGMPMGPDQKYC

Broadly, the inhibition is the change of the read-out against control, counted positive when it falls. As for `Cc1cc(Br)cc(/C=N/NC(=O)c2ccc3c(c2)OCO3)c1O`, the inhibition in test [1] was 18.9%; in test [2], 26.3%.

Take `COc1ccc2c(O)c(-c3c(C)cc(C)cc3C)c(=O)[nH]c2c1`: the inhibition in test [1] was -14.3%; in test [2], -6.8%.

Turning to `COc1ccccc1C(=O)OCC(=O)c1ccc(CNC(C)=O)s1`, the inhibition in test [1] was 10.4%; in test [2], -0.94%.

`CCN1C/C(=C/c2ccc(N3CCOCC3)cc2)C(=O)/C(=C/c2ccc(N3CCOCC3)cc2)C1`: the figures for the inhibition in test [1] and in test [2] were 40.8% and 22.6%, respectively.

As for `COc1ccc(S(=O)(=O)N2CCCCCC2)cc1C(=O)N(C)CC(=O)Nc1cc(C)ccc1C`, the values for the inhibition in test [1] and in test [2] were 8.3% and 10.6%, respectively.

Consider `CCC(=O)N1CCN(c2ccnc3cc(Cl)ccc23)CC1`, for which the results for the inhibition in test [1] and in test [2] were 29.1% and 9.02%, respectively.

For the compound `O=S(=O)(c1ccccc1)c1nc(Nc2cccc(O)c2)sc1Cl`, the results for the inhibition in test [1] and in test [2] were -4.35% and 0.89%, respectively.

As for `CC(=O)c1c(C)[nH]c(C(=O)Nc2ccc(Cl)c(S(=O)(=O)N3CCOCC3)c2)c1C`, the inhibition was 18.6% in test [1] and -16.6% in test [2].

`CCCn1c(N)c(C(=O)CSc2ncc(C(F)(F)F)cc2Cl)c(=O)[nH]c1=O`: the inhibition was 14.6% in test [1] and -5.96% in test [2].

`Cc1ccc(-n2c(-c3ccccc3)c[n+]3c2CCC3)cc1`: the inhibition in test [1] was 14.4%; in test [2], 30.6% (active).

With `COc1ccc(NC(=O)N(C)C[C@H]2Oc3c(NC(=O)Nc4ccc(C(F)(F)F)cc4)cccc3C(=O)N([C@H](C)CO)C[C@@H]2C)cc1`, the inhibition in test [1] was 10.2%; in test [2], -6.34%.

For `COc1ccc(CN(Cc2cccn2C)S(=O)(=O)c2ccc(C)cc2)cc1`, the inhibition is 1.22% in test [1] and -4.15% in test [2].

As for `NC(=S)N/N=C1\CCOc2ccc(Cl)cc21`, the values for the inhibition in test [1] and in test [2] were 34.6% and 9.88%, respectively.

Consider `Clc1ccc(C[n+]2cc(-c3ccccc3)n3c2CCCCC3)c(Cl)c1`, for which the inhibition is 22.4% in test [1] and 46.7% (active) in test [2].

In the case of `CCOC(=O)c1c(C)[nH]c(C)c1C(=O)COC(=O)/C=C/c1cccc(Cl)c1`, the results for the inhibition in test [1] and in test [2] were -3.47% and -1.23%, respectively.

`CN[C@H]1CCc2cc(OC)c(OC)c(OC)c2-c2ccc(OC)c(=O)cc21`: the inhibition in test [1] was 40.5%; in test [2], -10.4%.

As to `Cn1nc(CC(=O)Nc2ccc(N3CCN(C(=O)OC(C)(C)C)CC3)cc2)c2ccccc2c1=O`, the inhibition is 17.6% in test [1] and 42.2% (active) in test [2].

Consider `Cc1ccc(N/C(N)=N/c2nc(C)cc(C)n2)cc1`, for which the inhibition was -9.39% in test [1] and -6.71% in test [2].

Regarding `CCN(CC)c1ccc(/C=N/NC(=O)c2cnccn2)c(O)c1`, the figures for the inhibition in test [1] and in test [2] were 45.2% (active) and 52.3% (active), respectively.

With `CCOC(=O)C1CCCN(c2c(NCCCN(C)c3ccccc3)c(=O)c2=O)C1` (stereo not drawn), the inhibition in test [1] was -9.14%; in test [2], -3.6%.

Regarding `O=C(NCCNc1ccc([N+](=O)[O-])cc1C(F)(F)F)c1cccc(F)c1`, the results for the inhibition in test [1] and in test [2] were 15.4% and 12.6%, respectively.

Turning to `COc1ccc(OC)c(C2C3=C(CCCC3=O)NC3=C2C(=O)CCC3)c1`, the inhibition in test [1] was 4.98%; in test [2] it was -6.31%.

On to `CCOC(=O)N1CCC(NC(=O)C2CCCN(Cc3nc(-c4ccc(CC)cc4)oc3C)C2)CC1` (stereo not drawn), for which the figures for the inhibition in test [1] and in test [2] were 18.7% and 33.9% (active), respectively.

Turning to `COc1ccc(-n2c(C)cc(C(=O)COc3ccc(C)nc3[N+](=O)[O-])c2C)cc1`, the inhibition is 14.4% in test [1] and 10.7% in test [2].

Consider `COc1ccc(CCN2C(=O)c3cccc4c(C(=O)N5CCCCC5)ccc(c34)C2=O)cc1OC`, for which the inhibition in test [1] is -2.54%; in test [2], 3.93%.

In the case of `O=C(CNc1cccc2ccccc12)N/N=C/c1ccc[nH]1`, the inhibition in test [1] was 7.38%; in test [2], 5.09%.

Take `Nc1cccc2c1C(=O)N(C(=O)c1cccc(S(=O)(=O)N3CCCCCC3)c1)C2=O`: the inhibition in test [1] is 1.95%; in test [2] it was -5.22%.

Regarding `CCN(CC)C(=O)c1[nH]cnc1C(=O)N[C@@H](CCCCNC(=O)OC(C)(C)C)C(=O)OC(C)(C)C`, the inhibition is 3.8% in test [1] and -3.67% in test [2].

Regarding `CCN(C(=O)c1cnc(OC)cc1C(F)(F)F)c1ccc(Cl)cc1`, the inhibition is 9.44% in test [1] and 4.62% in test [2].

For the compound `O=C(Nc1ncc(Cc2ccc(C(F)(F)F)cc2)s1)c1ccc(-c2cccc([N+](=O)[O-])c2)o1`, the figures for the inhibition in test [1] and in test [2] were 0.3% and 44.4% (active), respectively.

As for `COc1ccc(N2CCN(c3nc(NCCc4ccc(OC)c(OC)c4)nc(OC)n3)CC2)cc1`, the inhibition was 6.14% in test [1] and 1.14% in test [2].

Consider `CC(C)(CC(=O)O)CC(=O)Nc1ccc(Oc2ccc(C(C)(C)C)cc2)nc1`, for which the inhibition was 3.47% in test [1] and 0.08% in test [2].

`O=C(NCc1ccccc1)c1c(Cl)nc(Cl)c(Cl)c1Cl`: the inhibition is 42.1% in test [1] and 21.9% in test [2].

Take `O=C(CN1C(=O)C(=O)N(C2CCCC2)C1=O)Nc1ccccc1OC(F)F`: the inhibition in test [1] is 10.1%; in test [2], -11.8%.

As for `CC(=O)Nc1nc(C)c(-c2csc(Nc3cccc([N+](=O)[O-])c3)n2)s1`, the inhibition in test [1] is 7.09%; in test [2], -11.4%.

With `COc1ccc(CCNC(=O)C(C)n2nc(C)c3c(C)n(-c4ccc(C)cc4)nc3c2=O)c(OC)c1` (stereo not drawn), the inhibition in test [1] is 7.11%; in test [2], 30.4% (active).

Take `O=C(Nc1ccc(N2CCN(c3ncccc3C(F)(F)F)CC2)nc1)c1cccs1`: the inhibition is -7.92% in test [1] and 7.03% in test [2].

`O=C(NNC(=S)NCc1ccccc1)c1ccc2c(c1)OCO2`: the inhibition is -11.1% in test [1] and -11.7% in test [2].

Take `Cc1ccc(S(=O)(=O)NCCC(=O)Nc2ccncc2)cc1C`: the inhibition in test [1] is -1.9%; in test [2], -0.54%.

`CCOc1ccc(/C=N/OCC(=O)NCc2ccc3c(c2)OCO3)cc1OC`: the figures for the inhibition in test [1] and in test [2] were -12.6% and -5.41%, respectively.

With `O=C(Nc1ccc2c(c1)CCC2)C1CCN(c2c3c(nc4ncnn24)CCC3)CC1`, the inhibition in test [1] is 13.5%; in test [2] it was 13.2%.

For the compound `CCN(CC)CCCNc1nc2cc(OC)c(OC)cc2c2nc(-c3cccnc3)nn12`, the inhibition in test [1] is -30.7%; in test [2], 39.4% (active).

For the compound `FC(F)(F)c1cccc(Nc2cc(-c3ccccc3)nc3ncnn23)c1`, the inhibition in test [1] was -2.25%; in test [2], -0.93%.

Take `COc1ccc(N/N=C2/CCCCC2=O)cc1`: the inhibition in test [1] is -38.4%; in test [2] it was 21%.

Consider `O=c1[nH]c(=O)n(C2CC(O)C(CO)O2)cc1I` (stereo not drawn), for which the results for the inhibition in test [1] and in test [2] were 23.1% and 11.8%, respectively.

With `COc1cccc(C(=O)CC(=O)C(=O)Nc2cccc([N+](=O)[O-])c2C)c1`, the inhibition in test [1] was -3.08%; in test [2] it was -1.84%.

As for `COc1ccccc1N1CCN(C(=O)CSc2nnc3n2C(C)(C)Cc2ccccc2-3)CC1`, the inhibition in test [1] is -10.1%; in test [2], 27.2%.

For the compound `Cn1c(=O)n(C)c2cc(NS(=O)(=O)c3ccc(C(C)(C)C)cc3)ccc21`, the inhibition was 16.6% in test [1] and 14.9% in test [2].

For the compound `COc1ccc(Cc2nnc(SCc3ccc([N+](=O)[O-])cc3)o2)cc1`, the inhibition in test [1] was 26.2%; in test [2], 15.8%; in test [3], 19.3%; in test [4], 17.4%.

Consider `CC(C)c1ccc(-c2csc3ncnc(N4CCN(C)CC4)c23)cc1`, for which the inhibition in test [1] is 42.1%; in test [2], 35.5% (active); in test [3], 42.8%; in test [4], 32.9% (active).

Consider `CN(C)/C=C/C(=O)c1ccc2noc(-c3ccccc3)c2c1`, for which the inhibition in test [1] was 55.5% (active); in test [2] it was 28.1%; in test [3], 41.3%; in test [4] it was 33.7% (active).

On to `O=C(NC(=S)/C(=C1\CCCCCN1)[N+](=O)[O-])c1ccccc1`, for which the inhibition in test [1] is 32.1%; in test [2], 9.73%; in test [3], -25.3%; in test [4], -33%.

As to `COc1ccc(Cc2noc(CN3CCN(c4ccc(Cl)cn4)CC3)n2)cc1OC`, the inhibition in test [1] is 14.7%; in test [2], 21.5%; in test [3] it was 6.4%; in test [4], 33% (active).

Regarding `COc1ccc(OC)c(/C=C/c2ccnc3ccccc23)c1`, the inhibition in test [1] is 19.1%; in test [2], 54.2% (active); in test [3], 34.5%; in test [4] it was 53.7% (active).

Turning to `CC1(C)CCSC(/C=C/c2ccccc2)=N1`, the inhibition was 62.4% (active) in test [1], 45.5% (active) in test [2], 46.1% in test [3] and 39.8% (active) in test [4].

`CC(=O)c1c(C)n(-c2ccccc2)c2ccc(O)cc12`: the inhibition in test [1] is 50.6% (active); in test [2], 41.6% (active); in test [3], 44.7%; in test [4], 37.9% (active).

Take `O=c1[nH]c(=O)n([C@H]2C[C@H](O)[C@@H](CO)O2)cc1F`: the inhibition is 60.6% (active) in test [1], 31% (active) in test [2], 46% in test [3] and 35.4% (active) in test [4].

As for `CCOC(=O)CCCCC1C(CCCC(=O)OCC)C=NN1C` (stereo not drawn), the inhibition in test [1] is -16%; in test [2], -3.48%.

On to `O=C1CC(c2ccc3c(c2)OCO3)Sc2nc3ccccc3n21` (stereo not drawn), for which the inhibition was -6.28% in test [1], -34.8% in test [2], -110% in test [3] and -73.2% in test [4].

Regarding `O=C(Nc1c2ccccc2nc2ccccc12)C(Cl)(Cl)Cl`, the inhibition was -27% in test [1], 10.5% in test [2], -35% in test [3] and 8.17% in test [4].

For `COc1ccc(C(=O)N/N=C/c2cc(Br)ccc2O)cc1OC`, the inhibition is 26.2% in test [1], 37.5% (active) in test [2], 22% in test [3] and 42.5% (active) in test [4].

With `CCN(CC)S(=O)(=O)c1cccc(NC(=O)COC(=O)c2[nH]c(C)c(C(C)=O)c2C)c1`, the inhibition in test [1] is 20%; in test [2], 42.5% (active); in test [3], 6.19%; in test [4], 42.8% (active).

`Cc1[nH]n(-c2ccccc2)c(=O)c1/C=N/Nc1nncc(-c2ccccc2)n1`: the values for the inhibition in test [1] and in test [2] were 74.3% (active) and 67.5% (active), respectively.

`COc1ccc(/C=C(\C#N)C(=O)OCC(=O)N(C)C2CCS(=O)(=O)C2)cc1` (stereo not drawn): the results for the inhibition in test [1] and in test [2] were -1.8% and -11%, respectively.

Take `CN=C1S/C(=C\c2cc(C)n(-c3ccccc3F)c2C)C(=O)N1C`: the inhibition was -15.3% in test [1], -38.2% in test [2], -105% in test [3] and -68% in test [4].

Values taken from PubChem BioAssay.
